In all, about 290,000 compounds went through this assay and about 27,000 (9.3%) were called active. This excerpt belongs to a sample that is enriched for actives. Values without a mark were called inactive. Cut-off read from the data, not from the text of the source: active = inhibition mostly above about 28% (no sharp cut-off); inactive = mostly below about 43%.

Data on 31 compounds can be found in PubChem BioAssay AID2315 (National Center for Advancing Translational Sciences (NCATS), 2010).

A short description of the assay: A qHTS for Small Molecule Inhibitors of Shiga Toxin. Note: 0% is about no effect. Particulars: Vero cells, Shiga toxin protein synthesis inhibition reporter; at 38.7 µM, stronger effect = higher value.
As usually defined, the inhibition is the relative decrease from the control value, in per cent. Regarding `COc1cccc(NC(=O)COC(=O)CCOc2ccccc2OC)c1`, the inhibition was -8.03%. With `N#CC(=C1CCCC1)c1nc(-c2ccc(Cl)cc2)cs1`, the inhibition is 50.4% (active). As to `CC(C)C(C(=O)NCc1ccco1)N(CC1CCCO1)C(=O)CNS(=O)(=O)c1ccc(F)cc1` (stereo unspecified), the inhibition was -0.539%. Turning to `COc1cccc(CN2CCN(Cc3ccc4cccc(F)c4n3)CC2CCO)c1` (stereo unspecified), the inhibition is 12.8%. `O=C(NC(=S)NC1CCCCC1)c1ccc(Cl)cc1`: the inhibition was -12.4%.

For `COc1ccc(C(=O)c2c(C)c(CCC#N)n3ccccc23)c(OC)c1`, the inhibition was -12.7%. In the case of `Cc1ccc(C)c(N2CCN(C(=O)CCCn3c(=O)c4cccn4c4cccnc43)CC2)c1`, the inhibition is -8.84%. To `Cc1ccc(C(CNC(=O)Nc2cccc(C)c2)N2CCN(C)CC2)cc1` (stereo unspecified) belongs 1.35%. As to `CC1(c2ccc3ccccc3c2)NC(=O)N(CC(N)=O)C1=O` (stereo unspecified), the inhibition was 17.6%. For the compound `O=C(O)CCCN1C(=O)C2C3c4ccccc4C(c4ccccc43)[C@@H]2C1=O` (stereo partly specified), the inhibition was -10.8%.

As to `Cc1ccc(OCCCC(=O)Nc2ccc(S(=O)(=O)Nc3cc(C)nc(C)n3)cc2)cc1`, the inhibition was 12.9%. In the case of `Cc1ccc(Nc2nnc(SCc3ccccc3)s2)cc1`, the inhibition was 78.2% (active).

With `O=C(Nc1cccnc1Cl)c1cc(-c2cccc(Cl)c2)on1`, the inhibition was -1.68%.

For `CC(=O)Nc1cccc(Nc2nc(-c3cccs3)nc3ccccc23)c1`, the inhibition was 27.4%. The result for `CCC(C)Sc1nc2c(cnn2-c2ccc(F)cc2)c(=O)[nH]1` (stereo unspecified) reads -5.58%; that for `Cc1ccc(N2NC(=O)/C(=C/C=C/c3ccco3)C2=O)cc1C`, 20.9%. Turning to `COc1ccc(CNS(=O)(=O)c2ccc(NC(=O)N3CCCCC3)cc2)cc1`, the inhibition is 1.93%. In the case of `Cc1ccc2nc(-c3ccc(SCC(=O)Nc4cc(C)on4)nc3)[nH]c2c1`, the inhibition is 71.3% (active). For `O=C(N/N=C/c1cccc(OCc2ccccc2)c1)c1ccc(Br)o1`, the inhibition was 46.8% (active).

Consider `Cc1nc2cc(NC(=O)NC3CC3)ccc2n1C`, for which the inhibition is 27.2%. As to `Cc1ccc(C(=O)NCCNS(=O)(=O)c2ccccc2)cc1`, the inhibition was 1.8%. Turning to `COc1cc(NC(=O)CCS(=O)(=O)c2ccc3c(c2)oc(=O)n3C)cc(OC)c1`, the inhibition was 15.8%. Take `CC1CCN(C(=O)CCNC(=O)c2ccccc2)CC1`: the inhibition is 43.4% (active). In the case of `COc1ccccc1N1CCN(C(=O)c2cc3c(-c4ccc(Cl)cc4)nn(C)c3s2)CC1`, the inhibition is 19.3%. With `N#Cc1cccc(CN2CCC(=O)N([C@H](CO)c3ccccc3)CC2)c1`, the inhibition is -4.45%. Turning to `COC(=O)CN1C(=O)C(C)(C)Oc2ccc(C(=O)Nc3cccc(OC)c3)cc21`, the inhibition is -0.621%. Turning to `COc1ccc(NC(=O)CN(C)C(=O)CNC(=O)C2CCCCC2)cc1`, the inhibition is 14.6%. With `O=C(Nc1ccccc1Cl)c1ccc2nsnc2c1`, the inhibition is 102% (active). Turning to `Cc1ccc(C(=O)/C=C/Nc2ccc(S(=O)(=O)Nc3onc(C)c3C)cc2)cc1`, the inhibition was 67.9% (active). As for `CC1(C)Cc2c(sc(NC(=O)C(=O)NCC3CCCO3)c2C(=O)O)CO1` (stereo unspecified), the inhibition is -2.38%. In the case of `CCc1ccccc1S(=O)(=O)Cc1ccc(C(=O)NCCc2ccccc2)o1`, the inhibition was 6.5%.
